Screening results as filed in PubChem.
VDR inhibitor = blocks the human vitamin D receptor | Potency, µM, without a hit: max response, negative = inhibition, actives largely listed as inhibitors | P11473 | VDR-SRC2-3 peptide fluorescence polarization, 2 h | actives 0.93% (n = 400,000); further: on the % scale 0 is the no-effect control and ±100 the full control effect
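Inhibition of the VDR/SRC2-3 peptide interaction is quantified by fluorescence polarization. Compounds (23 nl, pintool) incubate with the reagents for 2 hours at ambient room temperature.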
G9a inh = blocks human histone lysine methyltransferase G9a. Potency, µM (top dose mostly 102 µM), inactives show top-dose activity, negative = inhibition, actives largely listed as inhibitors. actives 8.8% (n = 350,000). AID 504332. Q96KQ7. G9a H3K9 monomethylation, AlphaScreen, 2 h; further: on the % scale 0 is the no-effect control and ±100 the full control effect; nearly all actives have a fitted effect of over 75% in size
Target sequence (Q96KQ7 913-1193 limits assumed): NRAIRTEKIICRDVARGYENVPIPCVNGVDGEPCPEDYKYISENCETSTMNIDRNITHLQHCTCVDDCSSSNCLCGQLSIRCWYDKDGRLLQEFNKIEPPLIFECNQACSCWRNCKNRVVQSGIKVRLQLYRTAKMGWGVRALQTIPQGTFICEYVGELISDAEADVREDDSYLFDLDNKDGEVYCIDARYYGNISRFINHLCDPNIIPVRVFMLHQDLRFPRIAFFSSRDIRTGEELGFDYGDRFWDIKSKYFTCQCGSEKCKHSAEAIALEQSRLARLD
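Compounds were preincubated with 20 nM G9a for 15 min, after which biotinylated H3K9 peptide (500 nM) and SAM (20 uM) started a 2 h room-temperature reaction. Monomethylated product was quantified by antibody-based AlphaScreen chemiluminescence.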
HP1b binding inh = HP1-beta chromodomain-methylated histone interaction inhibition | P83916 | AlphaScreen HP1-beta / biotin-H3K9me3 peptide binding | Potency, µM (highest dose often 114 µM), for the others: at the top dose activity change, negative = inhibition, actives largely listed as inhibitors | actives 0.56% (n = 390,000); further: nearly all actives have a fitted effect of over 70% in size
Target sequence (P83916 whole entry, looked up): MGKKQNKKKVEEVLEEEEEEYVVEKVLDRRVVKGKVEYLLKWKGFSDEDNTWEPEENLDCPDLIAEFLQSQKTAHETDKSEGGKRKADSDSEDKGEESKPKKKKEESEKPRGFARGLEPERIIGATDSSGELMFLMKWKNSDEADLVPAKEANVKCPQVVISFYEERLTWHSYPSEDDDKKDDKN
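Compound inhibition of the preformed complex between 50 nM HP1-beta and 50 nM biotinylated H3K9me3 peptide was read by AlphaScreen. Buffer was PBS pH 7.4 with 0.01% Tween-20. Incubations ran 30 min at room temperature, with 10 ug/mL donor/acceptor beads.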
BAZ2B inh = BAZ2B (human) inhibition; actives 4.4% (n = 360,000); Potency, µM (highest dose often 114 µM), without a hit: top-dose activity change, negative = inhibition, most hits filed as inhibitors; Q9UIF8; AID 504333; AlphaScreen BAZ2B-H3K14Ac peptide displacement; further: on the % scale 0 is the no-effect control and ±100 the full control effect; nearly all actives have a fitted effect of over 60% in size
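In this displacement format the biotinylated H3(5-23) peptide acetylated at Lys14 serves as ligand at 50 nM, with BAZ2B at 50 nM in PBS pH 7.4 containing 0.01% Tween-20. Donor and acceptor beads are 10 ug/mL final.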
JMJD2A Tudor inh = blocks the human JMJD2A Tudor domain. Potency, µM (highest dose often 114 µM), for the others: at the top dose activity change, negative = inhibition, actives largely listed as inhibitors. AlphaScreen JMJD2A-Tudor / H3K4me3 peptide binding. O75164. actives 4.4% (n = 390,000); further: on the % scale 0 is the no-effect control and ±100 the full control effect; nearly all actives have a fitted effect of over 50% in size
PLK1 PBD inh = blocks phosphopeptide binding to human PLK1 polo-box domain; actives 2.8% (n = 360,000); Plk1 PBD binding of FITC phosphopeptide, fluorescence polarization; P53350; AID 720504; Potency, µM, inactives show max response, negative = inhibition, most hits filed as inhibitors; further: series mostly up to about 57 µM; on the % scale 0 is the no-effect control and ±100 the full control effect; nearly all actives have a fitted effect of over 65% in size
An asterisk follows results filed as active; ? = inconclusive; / = not tested or not shown; [ ] = remark or other dose. Sampled rows, rich in hits. Any-hit rate of the full collection: about 11%. The call rests on the fitted dose curve; in most records, active means well fitted curve in the direction sought with a large enough effect; inconclusive means small, poorly fitted or top-dose-only effect, or another doubt; inactive means no such curve, though single readings can be large; an effect the other way counts as inactive or inconclusive. Potency means the concentration at half of the fitted maximal effect.

SMILES	VDR inhibitor	G9a inh	HP1b binding inh	BAZ2B inh	JMJD2A Tudor inh	PLK1 PBD inh
CCCc1ccc(OC(C)C(=O)Nc2sc3c(c2C(=O)OC)CCCCC3)cc1 (stereo not given)	89.1µM*	7.94µM*	?	3.4%	16.0%	/
CCOC(=O)c1cc(OC(=O)c2ccc(Cl)cc2)n(-c2ccccc2)n1	-10.3%	12.0%[59 µM]	23.0%	-4.0%	-14.8%	/
COC(=O)c1sc(NC(=S)NC(=O)c2ccccc2C)nc1C	-11.4%	-9.4%	11.7%	-7.0%	-5.9%	-22.0%
S=C1NCCOCCOCCNC(=S)N2CCOCCOCCN1CCOCCOCC2	-10.5%	2.9%	-8.8%	/	-13.1%	?
CN1CCN(/N=C/c2cccc(Cl)c2Cl)CC1	-3.7%	39.8µM*	-15.6%	?	?	2.2%
Cc1cccc(Oc2ccc3c(c2)Oc2ccccc2NC3=O)c1	-5.5%	3.9%[59 µM]	-14.9%	50.1µM*	50.1µM*	/
C=CCn1c(CCC(O)COCCCCC)n[nH]c1=S (stereo not given)	7.3%	28.2µM*	-13.8%	-19.9%	20µM*	-10.5%
Cc1cccc(-n2c(C)cc(/C=N\NC(=O)c3ccco3)c2C)c1	-12.6%	44.7µM*	-8.9%	?	-30.3%	-7.6%
O=C(NC(=S)N(CC1CCC1)CC1CCCO1)c1cccc([N+](=O)[O-])c1 (stereo not given)	-0.5%	50.1µM*	-4.2%	?	-35.0%	-24.6%
O=[N+]([O-])c1ccc(Nc2ccccc2O)c2nonc12	6.3%	?	?	?	50.1µM*	-14.4%
COc1ccc(CNC(=O)C(OC(=O)c2ccco2)c2ccc(F)cc2)cc1 (stereo not given)	-4.9%	6.5%	25.9%[57 µM]	2.9%	-4.4%	-4.0%
Cc1ccccc1NC(=S)/C(=C(\[O-])c1ccc(C)c([N+](=O)[O-])c1)[n+]1ccccc1	-1.9%	?	-11.9%	?	-35.3%	-9.6%
CCn1c(=O)cc(SCC(=O)Nc2ccc(C)cn2)c2ccccc21	-11.8%	8.2%	26.7%	12.0%	-6.2%	-6.0%
CCc1cc2c(NCC(=O)O)ncnc2s1	0.4%	?	27.9%	-2.3%	-10.3%	-2.9%
Cn1c(=O)c2ncn(CC(=O)NCCOc3ccc(C(C)(C)C)cc3)c2n(C)c1=O	-18.0%	39.8µM*	5.1%	0.1%	-2.1%	-11.5%
Cc1sc(N)nc1-c1ccc(Oc2ccccc2)cc1	-6.6%	?	-19.9%	50.1µM*	?	-9.2%
Cc1ccc(-c2nnn(CC(=O)N(CC(=O)NC3CCCCC3)c3ccccc3F)n2)o1	-24.7%	35.5µM*	30.1%	?	-22.5%	-9.1%
O=C(CBr)N1CCc2ccccc2C(c2ccccc2)C1 (stereo not given)	2.2%	31.6µM*	32.0%	-29.9%	5.5%	-7.2%
O=C1NC(=S)N/C1=C/c1cccnc1	-26.5%	?	-2.9%	-20.5%	-5.1%[11.4 µM]	23.8µM*
O=C(c1ccc(Oc2ccc([N+](=O)[O-])cc2)cc1)N1CCCCCC1	10.5%	5.2%	25.9%	-32.8%	-16.7%	-3.2%
O=c1cc(CSc2n[nH]c(-c3ccncc3)n2)nc2sccn12	8.2%	?	18.9%	?	-28.0%	-11.3%
O=C(O)CN1C(=O)/C(=C\c2cccc(OCc3ccccc3F)c2)SC1=S	?	?	?	-31.6%	?	29.9µM*
CN(C(=O)CSc1nnc(C(F)(F)F)n1C)c1c(N)n(Cc2ccccc2)c(=O)[nH]c1=O	/	/	/	/	/	-7.6%
S=c1[nH]nc(Cc2sc(-c3ccccc3)nc2-c2ccccc2)o1	?	28.2µM*	1.5%	?	-31.9%	-25.6%
O=C(CCc1ccccc1)NNC(=S)NC(=O)c1ccccc1	-13.7%	4.47µM*	-3.6%	1.8%[57.1 µM]	28.2µM*	26.7µM*
SMILES	VDR inhibitor	G9a inh	HP1b binding inh	BAZ2B inh	JMJD2A Tudor inh	PLK1 PBD inh
CCOC(=O)c1c(-c2ccsc2)csc1N	-29.3%	47.9%[59 µM]	-22.1%	15.1%	?	-10.1%
Clc1ccccc1-c1nn2c(-c3cc(-c4ccccc4)n[nH]3)nnc2s1	-14.1%	/	20.5%[57 µM]	/	-10.8%[57.1 µM]	/
CCOC(=O)N1CCN(c2nc(-c3ccc(Cl)cc3)cs2)CC1	22.4%	11.2µM*	54.5%	-12.7%	-6.7%	-8.8%
O=S(=O)(Nc1ccc(N2CCCCC2)cc1)c1cccc2cccnc12	3.0%	15.8µM*	?	?	-35.6%	-6.9%
COc1ccc(-n2ncc3c(NCc4ccco4)ncnc32)cc1	13.6%	44.7µM*	15.1%	?	?	-3.5%
COc1ccc(NS(=O)(=O)c2cc(C(=O)N3CCN(C/C=C/c4ccccc4)CC3)ccc2C)cc1	-15.9%	14.1µM*	-10.0%	50.1µM*	?	-7.7%
NC(=S)n1[nH]c(-c2ccc([N+](=O)[O-])cc2)c(N=Nc2cccc([N+](=O)[O-])c2)c1=O	?	11.2µM*	?	39.8µM*	44.7µM*	21.2µM*
CCN(CC(=O)Nc1ccc(NC(C)=O)cc1)C(=O)COc1ccccc1-c1ccccc1	-7.3%	5.4%[2.33 µM]	34.1%	-5.3%	-14.2%	1.6%
Cc1ccc(OCc2nc(-c3ccccc3)no2)cc1	?	440.4%	82.8%	125.0%	-2.9%[11.4 µM]	11.9µM*
N#Cc1c(/N=C/c2cccs2)sc2c1CCCCC2	9.5%	14.1µM*	?	8.91µM*	39.8µM*	-11.9%
O=C(Nc1ccc(Cl)cc1)Nc1ccc(Br)cn1	-22.4%	-10.5%	11.7%	0.6%	?	29.9µM*
COc1ccc(NC(=O)/C(=C\c2ccncc2)NC(=O)c2ccccc2)cc1	-10.5%	-2.4%	37.0%	6.2%	-4.7%	-7.8%
Cn1c(=O)n(C/C=C/c2ccccc2)c(=O)c2c1nc1n2CCN1c1ccc(F)cc1	13.4%	1.1%[59 µM]	49.1%	5.3%	12.5%	/
C=CCSc1nc(NC)c2sccc2n1	-6.0%	-2.5%	29.1%	-2.6%	1.1%	-2.7%
CCOc1ccc(NC(=O)N(C)CCc2c(C)nn(C)c2C)cc1	14.6%	18.2%[59 µM]	44.8%	-25.2%	6.3%	/
COc1ccc(Nc2ccc(C(=O)O)cc2[N+](=O)[O-])cc1	-11.9%	1.9%[59 µM]	16.5%	-29.7%	-3.7%	4.6%
CCCCNC(=O)c1cnn2c(C)c(Cc3c(F)cccc3Cl)c(C)nc12	-4.2%	19.0%[59 µM]	88.0%	37.1%	0.3%	/
